# Experimental data as given in paper PMC7862700, “An all-to-all approach to the identification of sequence-specific readers for epigenetic DNA modifications on cytosine”.
# How the values were obtained:
# Assay in all cases: DAPPL (digital affinity profiling via proximity ligation, sequencing); 10 mM Tris-HCl pH 7.5, 50 mM NaCl, 1 mM DTT, 4% glycerol, room temperature, 30 min; GST-TFs on glutathione beads, 16-mer random dsDNA library, 0.1% formaldehyde crosslink after washing; high values mean tight binding
# Settings in all cases: protein: recombinant; tags: N-terminal GST; dsDNA, one strand shown
# FLI1 = target: T1, FLI1 (Homo sapiens, UniProt Q01543 1-452)
# T1 sequence: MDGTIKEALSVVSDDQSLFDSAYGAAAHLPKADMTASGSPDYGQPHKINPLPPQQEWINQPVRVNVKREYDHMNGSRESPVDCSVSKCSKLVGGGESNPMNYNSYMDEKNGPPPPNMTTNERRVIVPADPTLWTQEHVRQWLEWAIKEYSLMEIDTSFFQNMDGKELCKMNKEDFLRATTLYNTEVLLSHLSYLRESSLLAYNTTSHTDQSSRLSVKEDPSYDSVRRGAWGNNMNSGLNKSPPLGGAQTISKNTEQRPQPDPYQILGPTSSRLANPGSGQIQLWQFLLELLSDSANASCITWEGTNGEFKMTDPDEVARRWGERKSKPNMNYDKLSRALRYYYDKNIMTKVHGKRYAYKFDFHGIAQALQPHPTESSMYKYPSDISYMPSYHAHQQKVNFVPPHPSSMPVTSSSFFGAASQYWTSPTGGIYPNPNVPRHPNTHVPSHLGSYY
# Procedure, shortened: (§1)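 After expression in yeast as GST fusions, human transcription factors were bound to glutathione beads, DNA-barcoded and mixed with a tag-only sample. The pools were incubated with 200 nmole of a 16-mer random double-stranded DNA library in Tris/NaCl/DTT/glycerol buffer (30 min, room temperature), washed and crosslinked with 0.1% formaldehyde. Proximity ligation with BsaI/T4 ligase ran for 1 h at 37 °C, before PCR amplification and sequencing on an Illumina NextSeq500. Binding signal is a hexamer's read frequency for a factor divided by its frequency for the tag-only sample.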
# ELK1 = target: T2, ELK1 (Homo sapiens, UniProt P19419 1-428)
# T2 sequence: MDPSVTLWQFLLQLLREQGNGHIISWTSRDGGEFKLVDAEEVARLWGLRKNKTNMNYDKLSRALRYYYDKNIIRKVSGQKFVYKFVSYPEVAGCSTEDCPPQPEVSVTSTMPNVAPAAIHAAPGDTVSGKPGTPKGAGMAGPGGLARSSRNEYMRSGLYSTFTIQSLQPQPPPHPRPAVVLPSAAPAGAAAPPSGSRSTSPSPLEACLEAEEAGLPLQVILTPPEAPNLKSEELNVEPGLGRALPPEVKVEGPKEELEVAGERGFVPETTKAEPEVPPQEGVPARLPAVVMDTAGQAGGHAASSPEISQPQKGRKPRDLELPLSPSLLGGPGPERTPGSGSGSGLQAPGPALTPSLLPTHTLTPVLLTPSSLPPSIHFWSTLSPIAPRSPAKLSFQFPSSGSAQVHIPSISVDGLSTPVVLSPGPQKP
# Procedure, shortened: as §1
# GABPA = target: T3, GABPA (Homo sapiens, UniProt Q06546 1-454)
# T3 sequence: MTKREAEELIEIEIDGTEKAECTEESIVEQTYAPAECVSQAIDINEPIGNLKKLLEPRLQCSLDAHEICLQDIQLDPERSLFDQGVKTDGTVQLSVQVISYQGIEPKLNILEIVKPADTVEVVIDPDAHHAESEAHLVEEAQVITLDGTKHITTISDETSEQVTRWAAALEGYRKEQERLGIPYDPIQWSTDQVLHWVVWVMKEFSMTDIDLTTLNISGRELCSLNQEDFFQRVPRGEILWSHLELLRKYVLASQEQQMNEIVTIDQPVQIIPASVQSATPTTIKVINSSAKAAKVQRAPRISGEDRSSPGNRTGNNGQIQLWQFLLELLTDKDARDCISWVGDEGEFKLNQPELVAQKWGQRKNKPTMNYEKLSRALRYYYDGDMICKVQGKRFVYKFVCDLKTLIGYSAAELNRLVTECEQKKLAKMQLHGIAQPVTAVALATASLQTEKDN
# Procedure, shortened: as §1
# ERG = target: T4, ERG (Homo sapiens, UniProt P11308 1-479)
# T4 sequence: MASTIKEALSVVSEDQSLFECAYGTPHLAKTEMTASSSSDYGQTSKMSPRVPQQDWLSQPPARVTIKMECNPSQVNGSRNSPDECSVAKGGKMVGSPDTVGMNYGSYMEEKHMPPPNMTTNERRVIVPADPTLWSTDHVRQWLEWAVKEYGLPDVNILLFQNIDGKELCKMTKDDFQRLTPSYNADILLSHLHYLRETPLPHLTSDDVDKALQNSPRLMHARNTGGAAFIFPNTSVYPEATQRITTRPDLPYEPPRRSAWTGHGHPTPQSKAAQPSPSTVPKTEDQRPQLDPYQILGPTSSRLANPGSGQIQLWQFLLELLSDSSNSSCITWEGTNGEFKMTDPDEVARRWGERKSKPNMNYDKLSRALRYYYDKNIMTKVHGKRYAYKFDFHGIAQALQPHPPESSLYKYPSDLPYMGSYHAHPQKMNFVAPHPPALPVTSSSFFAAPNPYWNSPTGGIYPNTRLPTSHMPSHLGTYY
# Procedure, shortened: as §1
# ELF1 = ELF1 (Homo sapiens, UniProt P32519 1-619)
# Chain of ELF1 (P32519 whole entry): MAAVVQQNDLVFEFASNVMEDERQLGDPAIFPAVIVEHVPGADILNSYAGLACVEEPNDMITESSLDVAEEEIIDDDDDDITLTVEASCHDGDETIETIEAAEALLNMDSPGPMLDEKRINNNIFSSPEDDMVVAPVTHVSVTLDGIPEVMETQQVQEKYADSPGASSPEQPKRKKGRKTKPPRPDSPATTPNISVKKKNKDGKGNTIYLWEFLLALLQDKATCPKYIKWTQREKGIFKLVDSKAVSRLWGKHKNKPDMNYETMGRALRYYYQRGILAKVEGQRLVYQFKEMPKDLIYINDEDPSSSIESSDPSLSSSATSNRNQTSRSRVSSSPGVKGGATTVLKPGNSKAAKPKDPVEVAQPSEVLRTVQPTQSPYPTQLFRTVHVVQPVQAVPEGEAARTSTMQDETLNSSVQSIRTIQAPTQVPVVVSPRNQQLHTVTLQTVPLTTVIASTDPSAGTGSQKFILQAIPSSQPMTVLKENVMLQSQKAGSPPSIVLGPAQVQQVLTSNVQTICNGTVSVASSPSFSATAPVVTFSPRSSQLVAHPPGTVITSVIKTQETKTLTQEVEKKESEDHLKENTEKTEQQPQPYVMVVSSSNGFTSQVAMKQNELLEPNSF
# Procedure, shortened: as §1
# EHF = target: T5, EHF (Homo sapiens, UniProt Q9NZC4 1-300)
# T5 sequence: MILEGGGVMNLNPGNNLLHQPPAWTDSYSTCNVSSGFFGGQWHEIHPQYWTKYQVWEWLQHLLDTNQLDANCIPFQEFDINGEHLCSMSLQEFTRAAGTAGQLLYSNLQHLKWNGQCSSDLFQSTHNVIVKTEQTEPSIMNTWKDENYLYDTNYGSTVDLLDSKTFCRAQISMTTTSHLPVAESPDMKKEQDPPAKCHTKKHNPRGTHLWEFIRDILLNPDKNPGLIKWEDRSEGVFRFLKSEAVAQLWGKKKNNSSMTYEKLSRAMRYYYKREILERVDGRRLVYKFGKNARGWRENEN
# Procedure, shortened: as §1
# SPIB = SPIB (Homo sapiens, UniProt Q01892 1-262)
# Chain of SPIB (Q01892 whole entry): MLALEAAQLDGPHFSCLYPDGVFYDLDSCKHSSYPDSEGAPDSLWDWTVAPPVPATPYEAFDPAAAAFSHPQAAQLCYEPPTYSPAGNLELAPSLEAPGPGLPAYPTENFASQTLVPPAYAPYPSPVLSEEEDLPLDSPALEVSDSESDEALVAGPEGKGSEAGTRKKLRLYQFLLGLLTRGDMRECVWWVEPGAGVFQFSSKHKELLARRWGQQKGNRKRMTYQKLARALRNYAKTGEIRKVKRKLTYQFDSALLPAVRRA
# Procedure, shortened: as §1
# ELK3 = target: T6, ELK3 (Homo sapiens, UniProt P41970 1-407)
# T6 sequence: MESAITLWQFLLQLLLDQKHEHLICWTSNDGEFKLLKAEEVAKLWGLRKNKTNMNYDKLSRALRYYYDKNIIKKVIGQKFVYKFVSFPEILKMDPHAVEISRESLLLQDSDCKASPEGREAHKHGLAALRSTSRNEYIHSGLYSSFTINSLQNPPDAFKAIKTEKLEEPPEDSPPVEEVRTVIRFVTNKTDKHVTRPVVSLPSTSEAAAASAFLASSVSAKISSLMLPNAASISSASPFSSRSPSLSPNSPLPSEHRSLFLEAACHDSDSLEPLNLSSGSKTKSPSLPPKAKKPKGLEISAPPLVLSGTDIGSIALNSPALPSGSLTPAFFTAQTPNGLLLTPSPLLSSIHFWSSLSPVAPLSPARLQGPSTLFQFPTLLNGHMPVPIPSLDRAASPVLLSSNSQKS
# Procedure, shortened: as §1
# FEV = target: T7, FEV (Homo sapiens, UniProt Q99581 1-238)
# T7 sequence: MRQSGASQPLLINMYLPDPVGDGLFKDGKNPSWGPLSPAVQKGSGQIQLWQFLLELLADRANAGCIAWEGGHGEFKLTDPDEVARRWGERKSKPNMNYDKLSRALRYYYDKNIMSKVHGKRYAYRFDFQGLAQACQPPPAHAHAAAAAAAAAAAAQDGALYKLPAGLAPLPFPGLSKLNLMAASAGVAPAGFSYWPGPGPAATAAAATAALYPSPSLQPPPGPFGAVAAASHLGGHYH
# Procedure, shortened: as §1
# ETV5 = ETV5 (Homo sapiens, UniProt P41161 1-510)
# Chain of ETV5 (P41161 whole entry): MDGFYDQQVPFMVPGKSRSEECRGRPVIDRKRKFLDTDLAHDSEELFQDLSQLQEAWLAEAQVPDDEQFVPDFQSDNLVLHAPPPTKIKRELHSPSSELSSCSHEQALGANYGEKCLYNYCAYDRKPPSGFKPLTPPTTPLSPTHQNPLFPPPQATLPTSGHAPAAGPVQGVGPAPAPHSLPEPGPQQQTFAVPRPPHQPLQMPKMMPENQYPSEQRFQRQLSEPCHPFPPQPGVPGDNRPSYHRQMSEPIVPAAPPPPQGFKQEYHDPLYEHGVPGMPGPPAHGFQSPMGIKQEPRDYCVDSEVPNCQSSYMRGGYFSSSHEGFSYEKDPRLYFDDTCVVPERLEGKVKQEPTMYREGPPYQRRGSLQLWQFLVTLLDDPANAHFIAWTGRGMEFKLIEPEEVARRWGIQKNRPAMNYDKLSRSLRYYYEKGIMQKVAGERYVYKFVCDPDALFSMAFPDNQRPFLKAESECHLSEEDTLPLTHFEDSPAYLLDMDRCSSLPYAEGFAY
# Procedure, shortened: as §1
# SPIC = target: T8, SPIC (Homo sapiens, UniProt Q8N5J4 1-248)
# T8 sequence: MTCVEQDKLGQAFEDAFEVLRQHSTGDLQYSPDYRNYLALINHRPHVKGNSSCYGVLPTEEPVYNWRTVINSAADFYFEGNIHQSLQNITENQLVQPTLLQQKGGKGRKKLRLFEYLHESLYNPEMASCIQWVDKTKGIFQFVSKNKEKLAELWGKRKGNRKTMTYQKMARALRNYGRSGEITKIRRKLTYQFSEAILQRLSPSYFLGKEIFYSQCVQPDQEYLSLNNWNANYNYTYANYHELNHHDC
# Procedure, shortened: as §1
# ELF4 = ELF4 (Homo sapiens, UniProt Q99607 1-663)
# Chain of ELF4 (Q99607 whole entry): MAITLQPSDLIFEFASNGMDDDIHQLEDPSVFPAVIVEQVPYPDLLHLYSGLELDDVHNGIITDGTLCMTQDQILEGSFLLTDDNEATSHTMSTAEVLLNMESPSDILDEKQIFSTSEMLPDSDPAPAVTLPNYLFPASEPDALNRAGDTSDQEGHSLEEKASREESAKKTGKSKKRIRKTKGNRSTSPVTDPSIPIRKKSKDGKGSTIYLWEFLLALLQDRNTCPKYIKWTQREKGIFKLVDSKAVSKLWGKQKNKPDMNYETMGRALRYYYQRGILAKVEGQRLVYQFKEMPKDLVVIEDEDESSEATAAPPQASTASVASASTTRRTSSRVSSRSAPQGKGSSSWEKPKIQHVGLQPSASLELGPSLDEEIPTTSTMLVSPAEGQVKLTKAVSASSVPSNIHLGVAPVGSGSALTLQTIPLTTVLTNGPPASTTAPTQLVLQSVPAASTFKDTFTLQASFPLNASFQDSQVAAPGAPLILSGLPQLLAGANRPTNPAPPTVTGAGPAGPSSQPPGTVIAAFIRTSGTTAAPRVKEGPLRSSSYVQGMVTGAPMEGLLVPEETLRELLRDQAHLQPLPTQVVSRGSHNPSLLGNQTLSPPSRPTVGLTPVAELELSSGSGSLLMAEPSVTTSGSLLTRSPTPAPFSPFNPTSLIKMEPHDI
# Procedure, shortened: as §1
# ELK4 = target: T9, ELK4 (Homo sapiens, UniProt P28324-2 1-405)
# T9 sequence: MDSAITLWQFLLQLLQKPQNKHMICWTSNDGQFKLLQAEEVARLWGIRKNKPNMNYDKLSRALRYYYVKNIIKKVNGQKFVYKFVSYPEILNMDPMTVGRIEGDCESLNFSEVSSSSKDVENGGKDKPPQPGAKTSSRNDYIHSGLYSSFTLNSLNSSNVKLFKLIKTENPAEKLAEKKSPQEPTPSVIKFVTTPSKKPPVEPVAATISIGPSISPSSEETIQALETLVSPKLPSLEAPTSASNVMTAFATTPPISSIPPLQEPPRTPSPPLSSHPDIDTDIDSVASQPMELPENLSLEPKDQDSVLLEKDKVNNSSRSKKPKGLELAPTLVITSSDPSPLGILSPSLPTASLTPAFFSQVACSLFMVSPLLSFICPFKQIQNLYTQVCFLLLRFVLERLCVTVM
# Procedure, shortened: as §1
# ETV2 = target: T10, ETV2 (Homo sapiens, UniProt O00321 1-342)
# T10 sequence: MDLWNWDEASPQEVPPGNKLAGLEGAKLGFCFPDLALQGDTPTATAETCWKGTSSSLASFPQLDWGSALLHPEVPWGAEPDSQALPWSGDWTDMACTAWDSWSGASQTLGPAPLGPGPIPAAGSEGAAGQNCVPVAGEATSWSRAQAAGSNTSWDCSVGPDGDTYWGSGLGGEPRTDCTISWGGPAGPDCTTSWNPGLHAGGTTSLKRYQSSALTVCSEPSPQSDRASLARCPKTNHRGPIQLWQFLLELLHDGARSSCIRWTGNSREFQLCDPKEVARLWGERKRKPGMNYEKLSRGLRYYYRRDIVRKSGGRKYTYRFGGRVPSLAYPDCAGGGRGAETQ
# Procedure, shortened: as §1
# ELF3 = target: T11, ELF3 (Homo sapiens, UniProt P78545 1-371)
# T11 sequence: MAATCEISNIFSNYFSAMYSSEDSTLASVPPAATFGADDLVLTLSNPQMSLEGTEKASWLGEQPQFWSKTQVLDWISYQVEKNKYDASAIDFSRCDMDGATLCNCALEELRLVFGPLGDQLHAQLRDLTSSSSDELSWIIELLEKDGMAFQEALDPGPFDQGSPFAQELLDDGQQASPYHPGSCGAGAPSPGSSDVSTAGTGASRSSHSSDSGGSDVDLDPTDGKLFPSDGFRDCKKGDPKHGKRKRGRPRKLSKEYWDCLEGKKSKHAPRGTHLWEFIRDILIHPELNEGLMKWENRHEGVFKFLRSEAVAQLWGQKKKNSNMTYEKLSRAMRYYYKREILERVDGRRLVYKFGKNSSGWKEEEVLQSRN
# Procedure, shortened: as §1
# CRX = CRX (Homo sapiens, UniProt O43186 1-299)
# Chain of CRX (O43186 whole entry): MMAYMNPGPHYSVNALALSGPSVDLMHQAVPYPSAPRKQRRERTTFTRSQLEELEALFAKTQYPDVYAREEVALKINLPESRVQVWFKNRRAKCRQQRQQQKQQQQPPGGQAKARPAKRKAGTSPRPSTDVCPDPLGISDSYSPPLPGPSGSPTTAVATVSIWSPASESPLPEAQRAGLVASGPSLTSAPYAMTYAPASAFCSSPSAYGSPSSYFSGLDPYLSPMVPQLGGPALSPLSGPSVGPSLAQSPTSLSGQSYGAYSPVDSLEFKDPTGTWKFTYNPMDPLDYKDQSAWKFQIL
# Procedure, shortened: as §1
# ETV1 = ETV1 (Homo sapiens, UniProt P50549 1-477)
# Chain of ETV1 (P50549 whole entry): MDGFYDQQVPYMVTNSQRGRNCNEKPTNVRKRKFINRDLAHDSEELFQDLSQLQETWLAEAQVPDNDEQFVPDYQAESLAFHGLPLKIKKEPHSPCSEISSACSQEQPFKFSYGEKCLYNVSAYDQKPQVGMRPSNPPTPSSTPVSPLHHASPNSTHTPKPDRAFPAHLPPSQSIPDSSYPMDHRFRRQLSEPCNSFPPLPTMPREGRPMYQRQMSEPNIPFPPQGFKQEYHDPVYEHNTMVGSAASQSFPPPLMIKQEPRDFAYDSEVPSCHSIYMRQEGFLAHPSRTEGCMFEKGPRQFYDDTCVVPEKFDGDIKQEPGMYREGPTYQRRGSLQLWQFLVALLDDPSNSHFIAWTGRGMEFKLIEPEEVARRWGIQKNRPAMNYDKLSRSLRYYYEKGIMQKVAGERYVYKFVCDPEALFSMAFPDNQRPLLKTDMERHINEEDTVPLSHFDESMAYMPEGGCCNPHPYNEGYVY
# Procedure, shortened: as §1
# SPI1 = SPI1 (Homo sapiens, UniProt P17947 1-270)
# Procedure, shortened: as §1
Sequence,binding signal (FLI1),binding signal (ELK1),binding signal (GABPA),binding signal (ERG),binding signal (ELF1),binding signal (EHF),binding signal (SPIB),binding signal (ELK3),binding signal (FEV),binding signal (ETV5),binding signal (SPIC),binding signal (ELF4),binding signal (ELK4),binding signal (ETV2),binding signal (ELF3),binding signal (CRX),binding signal (ETV1),binding signal (SPI1)
GTAATG,"1.07 fold enrichment (6-mer frequency, TF over GST control)","1.07 fold enrichment (6-mer frequency, TF over GST control)","1.16 fold enrichment (6-mer frequency, TF over GST control)","1.05 fold enrichment (6-mer frequency, TF over GST control)","1.11 fold enrichment (6-mer frequency, TF over GST control)","1.12 fold enrichment (6-mer frequency, TF over GST control)","1.06 fold enrichment (6-mer frequency, TF over GST control)","1.03 fold enrichment (6-mer frequency, TF over GST control)","1.03 fold enrichment (6-mer frequency, TF over GST control)","1.09 fold enrichment (6-mer frequency, TF over GST control)","1.02 fold enrichment (6-mer frequency, TF over GST control)","1.08 fold enrichment (6-mer frequency, TF over GST control)","1.09 fold enrichment (6-mer frequency, TF over GST control)","1.04 fold enrichment (6-mer frequency, TF over GST control)","1.14 fold enrichment (6-mer frequency, TF over GST control)","1 fold enrichment (6-mer frequency, TF over GST control)","1.22 fold enrichment (6-mer frequency, TF over GST control)",–
TTGCGT,"1.05 fold enrichment (6-mer frequency, TF over GST control)","1.14 fold enrichment (6-mer frequency, TF over GST control)","1.12 fold enrichment (6-mer frequency, TF over GST control)","1.03 fold enrichment (6-mer frequency, TF over GST control)","1.11 fold enrichment (6-mer frequency, TF over GST control)","1.01 fold enrichment (6-mer frequency, TF over GST control)","1.11 fold enrichment (6-mer frequency, TF over GST control)","1.13 fold enrichment (6-mer frequency, TF over GST control)",–,"1.1 fold enrichment (6-mer frequency, TF over GST control)","1.1 fold enrichment (6-mer frequency, TF over GST control)","1.08 fold enrichment (6-mer frequency, TF over GST control)","1.12 fold enrichment (6-mer frequency, TF over GST control)","1.33 fold enrichment (6-mer frequency, TF over GST control)","1.16 fold enrichment (6-mer frequency, TF over GST control)",–,"1.12 fold enrichment (6-mer frequency, TF over GST control)","1.11 fold enrichment (6-mer frequency, TF over GST control)"
